SENP7 block: inhibitors of human SENP7 protease. inhibition, % at 5 µM. recombinant SENP7, Z-RLRGG-aminoluciferin luminescence, 40 min. 1.5% of 330,000 active;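 active = inhibition above about 50% at the single test dose, limit read from the data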;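 also: plate controls were DMSO with enzyme for no effect and no enzyme buffer wells for full effect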
SENP6 block: blocks the human protease SENP6. 1.8% of 330,000 active. Q9GZR1. inhibition, % at 10 µM. Recombinant SENP6 catalytic domain, aminoluciferin luminescence. AID 2599;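 active = inhibition above about 50% at the single tested dose, limit read from the data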;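 also: plate controls were DMSO wells with enzyme for no effect and DMSO wells lacking enzyme for full effect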
SENP8 block-1: blocks human SENP8 cleavage of Nedd8 substrate; Q96LD8; recombinant SENP8, Nedd8 substrate fluorescence; inhibition, % at 20 µM; 0.64% of 360,000 active; in the data active = inhibition mostly above about 40%, no sharp cut-off; inactive = mostly below about 27%
Target sequence (Q96LD8 whole entry, looked up): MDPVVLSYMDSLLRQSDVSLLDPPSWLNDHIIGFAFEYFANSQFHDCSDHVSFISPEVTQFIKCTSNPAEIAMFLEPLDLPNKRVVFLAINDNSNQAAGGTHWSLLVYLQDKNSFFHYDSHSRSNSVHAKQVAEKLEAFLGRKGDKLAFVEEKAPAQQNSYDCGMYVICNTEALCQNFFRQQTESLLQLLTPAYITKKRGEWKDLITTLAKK
Platelet DG rel: platelet dense granule release activity. human platelet-rich plasma, SFLLRN dense granule ATP release, luminescence. inhibition, %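 (compounds screened at 7.5 µM in platelet-rich plasma)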. 0.22% of 300,000 active;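 active = mean replicate score, as percent of positive control, at or above 50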
SENP8 block-2: blocks the human protease SENP8; purified SENP8, Z-RLRGG-aminoluciferin cleavage, luminescence; AID 2540; 1.2% of 330,000 active; inhibition, % at 10 µM; in the data active = inhibition above about 50%
SENP8 conf: human SENP8 inhibition, confirmed. inhibition, % at 12.5 µM. shares compounds with SENP7 block. AID 488912. 40% of 6,200 active. Recombinant SENP8, Z-RLRGG-aminoluciferin luminescence, 60 min;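 active = mean inhibition across replicates above about 50%, limit read from the data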
SENP6 conf: confirmation of human SENP6 protease inhibitors; shares compounds with SENP7 block; recombinant SENP6, Z-RLRGG-aminoluciferin luminescence; inhibition, % at 12.5 µM; 58% of 6,200 active
SENP7 conf: human SENP7 inhibition, confirmed. shares compounds with SENP7 block. recombinant SENP7, Z-RLRGG-aminoluciferin luminescence, 40 min. inhibition, % at 12.5 µM. 69% of 6,200 active. AID 488917
Casp3 select: selectivity test for SENP inhibitors: human caspase-3 inhibition; shares compounds with SENP7 block; purified caspase-3, Z-DEVD-aminoluciferin luminescence, 60 min; inhibition, % at 12.5 µM; 60% of 6,200 active; AID 488918;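 active = mean inhibition above about 50%, limit read from the data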;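 also: plate controls were enzyme with DMSO for no effect and wells without caspase-3 for full effect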
Target sequence (P42574 28-227 limits assumed): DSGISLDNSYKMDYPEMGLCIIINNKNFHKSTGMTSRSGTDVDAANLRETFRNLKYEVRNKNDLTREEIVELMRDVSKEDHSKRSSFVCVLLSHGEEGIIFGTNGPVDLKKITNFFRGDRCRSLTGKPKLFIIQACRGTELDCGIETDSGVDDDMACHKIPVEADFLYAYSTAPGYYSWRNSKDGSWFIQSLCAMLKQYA
Luc interf: interferes with luciferase luminescence in SENP counter-screen | AID 488919 | shares compounds with SENP7 block | Pre-incubated SENP8/Z-RLRGG-aminoluciferin, luciferase luminescence interference | 39% of 6,200 active | inhibition, % at 12.5 µM;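 active = mean inhibition above about 50% when retested at one dose, limit read from the data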;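 also: plate controls were DMSO wells with completed reaction for no effect and substrate without enzyme for full effect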
The depositor's hits bear a star; x = no result given. An excerpt weighted towards active compounds, which were near 2.4% of everything screened.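 The calls were made as follows, unless noted: active = mean inhibition above about 50% in the one-dose retest (limit read from the data); inactive = the rest.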

SMILES	SENP7 block	SENP6 block	SENP8 block-1	Platelet DG rel	SENP8 block-2	SENP8 conf	SENP6 conf	SENP7 conf	Casp3 select	Luc interf
O=S1(=O)CC/C(=N/Nc2ccc(C(F)(F)F)cn2)c2cc(F)ccc21	5.7	-2.1	24.2	8.0	-2.9	x	x	x	x	x
COc1cccc(CC(NC(C)=O)C(=O)NC2CCN(C(=O)c3ccc(Cl)cc3)CC2)c1OC (stereo not given)	2.1	-6.7	13.8	4.2	-5.9	x	x	x	x	x
CCn1c(/N=C/c2c[nH]c3ccccc23)nc2ccccc21	43.8	71.6*	13.3	9.8	53.0*	69.4*	70.8*	92.1*	34.5	78.8*
Cc1ccc(C(=O)Nc2cccc3cccnc23)cc1Br	55.3*	4.1	4.2	-16.7	-5.2	-2.4	1.5	8.7	23.4	11.6
COCc1cc(C)nc(SCC[N+](C)(C)CC(=O)Nc2ccccc2)c1C#N	-3.2	4.0	8.6	19.4	-6.2	x	x	x	x	x
O=C(CNc1cccc2ccccc12)N/N=C/c1ccc([N+](=O)[O-])cc1	30.4	74.3*	-104.8	-0.5	18.1	11.1	6.7	8.1	4.0	2.3
CC(=O)N1CCn2c3c(c(=O)c4cc(C)ccc42)CCC31 (stereo not given)	28.3	55.0*	-102.9	3.4	42.8	14.2	24.4	5.0	2.0	-0.9
O=C(Nc1ccc2c(c1)OCO2)c1ccc(Br)s1	78.3*	74.1*	11.8	13.2	59.9*	71.6*	66.9*	91.5*	65.4*	70.8*
O=C(COc1cc2oc(=O)c3c(c2cc1Cl)CCC3)Nc1ccccn1	-0.3	-2.1	-96.9	8.2	7.8	x	x	x	x	x
O=C(O)C1CC(c2ccc(F)cc2)=NO1 (stereo not given)	5.7	-20.2	10.7	-4.5	-6.1	x	x	x	x	x
Cc1ccc(C(C)C)c(OCC(=O)NCC(c2cccs2)N2CCOCC2)c1 (stereo not given)	-3.8	-2.5	6.1	0.4	-5.5	x	x	x	x	x
NC(=O)NC(CC(=O)N1CCc2ccccc2C1)c1ccc(Cl)cc1 (stereo not given)	-1.0	6.3	0.0	1.3	2.4	x	x	x	x	x
O=[N+]([O-])c1ccc(O)c(/C=N/Nc2ccccc2Cl)c1	50.0*	50.2*	29.1	-0.1	36.2	6.1	11.9	22.8	20.2	18.5
CCc1noc(C)c1C(=O)Nc1nc2ccc(F)cc2s1	65.8*	81.2*	-34.4	3.6	64.2*	76.3*	75.6*	94.0*	74.6*	70.8*
Cc1cccc(NC(=O)N2CCCC(CNC(=O)c3ccccc3Cl)C2)c1C (stereo not given)	-0.1	1.2	3.1	-5.5	2.5	x	x	x	x	x
COc1ccc(OC)c(NC(=O)/C=C/c2ccccc2[N+](=O)[O-])c1	-8.2	16.5	25.3	23.2	-4.8	x	x	x	x	x
NNC(=O)Cn1nc(Cc2ccccc2)n(N)c1=O	-3.5	-27.2	18.7	x	-9.7	x	x	x	x	x
N#Cc1c(N)nc(SCc2ccncc2)c(C#N)c1-c1cccs1	-2.9	-8.8	-62.1	5.6	-7.4	x	x	x	x	x
O=C(O)CC1(CC(=O)Nc2ccc(Cl)cc2C(=O)c2ccccc2)CCCC1	-9.5	-7.6	22.1	18.0	-8.3	x	x	x	x	x
CCOC(=O)C1CCN(C(=O)c2cc3c(ccc4ccccc43)o2)CC1	55.7*	72.9*	-6.4	4.2	56.2*	69.2*	66.9*	80.9*	53.1*	54.6*
O=c1cc(-c2cccs2)oc2ccc(Cl)cc12	50.1*	55.0*	-92.6	-0.1	34.1	25.3	26.9	50.8*	45.9	17.8
Cc1ccc(O)c(-c2cc(-c3cccc(F)c3)n[nH]2)c1	16.0	-10.1	3.8	-0.7	5.5	x	x	x	x	x
CCOc1ccc(/C=N/NC(=O)c2nnn(-c3nonc3N)c2CN(C)C2CCCCC2)cc1	12.4	-6.6	8.9	-1.5	-9.1	x	x	x	x	x
CCc1nnc(NC(=O)c2cc(-c3ccccc3)nn2-c2ccccc2)s1	99.3*	-19.2	3.4	-4.7	-0.4	-19.8	-12.0	-15.4	0.7	-6.6

Screens deposited in PubChem BioAssay by several laboratories.
